Activity calls are given as the source filed them. Unless noted, how the calls were made is not given here.
Legend:
[1] = anti-His antibody binders, primary screen, artefact control for SMM control protein annotation, biochemical, small-molecule microarray, 635 nm fluorescence (AID 1128); conditions: anti-His Alexa647 antibody binding, higher = more signal;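 further: score merges feature fluorescence with signal-to-noise for each printed compound spot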
[2] = test system: Human papillomavirus type 1a E7 protein (residues 1-88); assay: HPV1a E7 small-molecule binders, primary screen, biochemical, small-molecule microarray, residues 1-88, 635 nm (AID 1129); conditions: small-molecule microarray binding, fluorescence 635 nm; higher = more signal
[3] = target: Focal adhesion kinase 1 (Homo sapiens) (UniProt Q05397); assay: small-molecule microarray binders of FAK, primary screen, biochemical, 635/667 nm fluorescence, BSA, DTT (AID 1130); conditions: PTK2 binding, 635 nm fluorescence, higher = more signal;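 further: composite of spot emission at 667 nm and signal to noise over triplicate slides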
[4] = test system: Fibrinogen (Alexa647-labelled); assay: fibrinogen binders on compound microarrays, profiling panel, artefact control for SMM control-protein annotation, biochemical, small-molecule microarray, 635/667 nm fluorescence (AID 1131); conditions: fibrinogen-A647 binding fluorescence, higher = more signal;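 further: z-score merges 667 nm fluorescence with per-spot signal-to-noise over triplicate slides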
[5] = target: Follistatin (Homo sapiens) (UniProt P19883); assay: follistatin binders on small-molecule microarrays, primary screen, biochemical, small-molecule microarray, 635/667 nm fluorescence (AID 1132); conditions: FST binding, 635 nm fluorescence, higher = more signal
[6] = target: Fibroblast growth factor 2 (Homo sapiens) (UniProt P09038); assay: FGF2 binders on small-molecule microarrays, primary screen, biochemical, small-molecule microarray, 635/667 nm fluorescence (AID 1133); conditions: small-molecule microarray binding, FGF2, fluorescence 635/667; higher = more signal
[7] = mitochondrial membrane potential change in A549 cells, profiling panel, cell-based, JC-1 fluorescence, basal, 24 h, 100 nL (AID 1138); conditions: higher = more signal;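 further: A549 lung adenocarcinoma cells under basal conditions with no added stimulus; test concentration not given here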
Lefty1 = Lefty1 binders on small-molecule microarrays, primary screen, biochemical, small-molecule microarray, 635/667 nm fluorescence (AID 1139); conditions: small-molecule microarray binding, fluorescence 635/667; higher = more signal
[8] = test system: wheat germ agglutinin (Triticum aestivum), Alexa647-labelled; assay: wheat germ agglutinin binders on compound microarrays, profiling panel, artefact control for SMM control-protein annotation, biochemical, small-molecule microarray, 635/667 nm fluorescence (AID 1140); conditions: WGA-A647 binding, 635 nm fluorescence, higher = more signal;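 further: score merges 667 nm feature emission with signal to noise over triplicate slides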
[9] = target: Luciferin 4-monooxygenase (Photinus pyralis) (UniProt P08659); assay: firefly luciferase enzyme inhibitors, primary screen, biochemical, luminescence, purified enzyme, 2006 set (AID 1141); conditions: SteadyGlo luminescence, 30 min, higher = more signal, called active from +8 up or from −8 down;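 further: cell-free assay with purified firefly luciferase at 100 ng per well in PBS; test concentration not given here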
[10] = test system: Wnt5a (protein binding on small-molecule microarray); assay: Wnt5a binders on small-molecule microarray, primary screen, biophysical, 635/667 nm fluorescence (AID 1142); conditions: 635 nm fluorescence, higher = more signal;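 further: fluorescence read at 667 nm with signal to noise per printed feature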
[11] = cell viability in Huh7 cells, primary screen, cytotoxicity control for HCV replication inhibitor project, CellTiter-Glo luminescence, basal, 48 h (AID 1143); conditions: Huh7 HCV replicon, higher = more signal, called active from +8 up or from −8 down;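 further: Huh7 hepatoma cells carrying a hepatitis C replication reporter with no stimulus; test concentration not given here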
[12] = P. aeruginosa biofilm formation inhibitors, primary screen, PAO1 strain, BacTiter-Glo luminescence, LB-PBS (AID 1144); conditions: 12 h, higher = more signal
[13] = CREB reporter modulators without forskolin, primary screen, cell-based, PC12, CRE-LacZ reporter, unstimulated (AID 1145); conditions: no forskolin, luminescence, 4.5 h, higher = more signal, called active from +8 up or from −8 down
[14] = CREB reporter modulators under forskolin, primary screen, cell-based, PC12, CRE-LacZ reporter, forskolin-stimulated (AID 1146); conditions: luminescence, 4.5 h, higher = more signal, called active from +8 up or from −8 down;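 further: PC12 cells with 6xCRE LacZ reporter stimulated by forskolin 10 µM; beta-galactosidase reporter signal reflecting CREB driven transcription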
[15] = target: Streptavidin (Streptomyces avidinii) (UniProt P22629); assay: streptavidin binders on small-molecule microarray, primary screen, artefact control for SMM compound annotation, biophysical, 635/667 nm fluorescence (AID 1147); conditions: streptavidin binding, higher = more signal;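 further: signal reflects streptavidin binding to arrayed compounds as a control protein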
[16] = small-molecule binders of probe aInhba, primary screen, biochemical, small-molecule microarray, 635/667 nm fluorescence (AID 1148); conditions: higher = more signal;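 further: score merges 667nm spot fluorescence with signal-to-noise for antibody binding to printed compounds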
Torsin-1A (Homo sapiens) [17] = target: Torsin-1A (Homo sapiens) (UniProt O14656); assay: torsin A binders from cell lysate, primary screen, small-molecule microarray, wild-type, 635/667 nm (AID 1149); conditions: COS7 hTOR1A-WT lysate, 635 nm fluorescence, higher = more signal
Torsin-1A (Homo sapiens) [18] = target: Torsin-1A (Homo sapiens) (UniProt O14656); assay: small-molecule binders of mutant TOR1A in lysate, primary screen, cell lysate, small-molecule microarray, COS7 lysate, 635/667 nm fluorescence (AID 1150); conditions: COS7 hTOR1A mutant lysate, 635 nm fluorescence, higher = more signal;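 further: score pools 667 nm emission and signal to noise measuring lysate protein binding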
[19] = test system: Sonic hedgehog protein (Shh); assay: small-molecule binders of Shh protein, primary screen, biochemical, small-molecule microarray, 635/667 nm fluorescence (AID 1151); conditions: small-molecule microarray binding, 635 nm fluorescence; higher = more signal;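 further: Shh protein binding to compounds spotted on small-molecule microarray slides; score combines spot fluorescence intensity with signal-to-noise across triplicate slides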

Focal adhesion kinase 1 (Homo sapiens), sequence (Q05397 whole entry, looked up): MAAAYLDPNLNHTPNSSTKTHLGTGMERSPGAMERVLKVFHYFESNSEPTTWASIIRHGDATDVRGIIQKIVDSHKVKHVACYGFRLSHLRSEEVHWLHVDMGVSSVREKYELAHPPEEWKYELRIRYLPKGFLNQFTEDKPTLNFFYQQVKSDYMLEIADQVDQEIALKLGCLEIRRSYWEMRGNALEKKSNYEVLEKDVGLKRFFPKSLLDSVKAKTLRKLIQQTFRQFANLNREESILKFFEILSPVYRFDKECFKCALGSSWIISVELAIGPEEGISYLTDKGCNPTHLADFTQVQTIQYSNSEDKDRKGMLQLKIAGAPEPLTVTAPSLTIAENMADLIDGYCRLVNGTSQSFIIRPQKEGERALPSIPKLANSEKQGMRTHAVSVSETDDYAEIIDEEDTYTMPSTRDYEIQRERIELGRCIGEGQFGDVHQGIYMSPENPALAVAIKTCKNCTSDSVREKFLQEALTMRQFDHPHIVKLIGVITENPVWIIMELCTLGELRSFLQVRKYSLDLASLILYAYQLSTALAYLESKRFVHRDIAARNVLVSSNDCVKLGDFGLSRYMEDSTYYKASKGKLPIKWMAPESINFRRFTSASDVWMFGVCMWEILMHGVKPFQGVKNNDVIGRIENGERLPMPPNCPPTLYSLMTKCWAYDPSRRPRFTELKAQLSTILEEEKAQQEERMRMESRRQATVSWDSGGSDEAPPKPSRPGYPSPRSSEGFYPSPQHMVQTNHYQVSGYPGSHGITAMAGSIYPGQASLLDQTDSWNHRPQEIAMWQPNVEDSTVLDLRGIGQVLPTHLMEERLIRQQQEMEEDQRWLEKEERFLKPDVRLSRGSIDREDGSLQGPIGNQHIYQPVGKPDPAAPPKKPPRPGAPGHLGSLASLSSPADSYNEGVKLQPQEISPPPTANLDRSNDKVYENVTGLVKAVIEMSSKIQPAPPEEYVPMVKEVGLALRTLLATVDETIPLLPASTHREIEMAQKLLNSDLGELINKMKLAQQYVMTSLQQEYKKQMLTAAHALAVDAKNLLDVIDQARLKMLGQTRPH
Fibroblast growth factor 2 (Homo sapiens), sequence (P09038 whole entry, looked up): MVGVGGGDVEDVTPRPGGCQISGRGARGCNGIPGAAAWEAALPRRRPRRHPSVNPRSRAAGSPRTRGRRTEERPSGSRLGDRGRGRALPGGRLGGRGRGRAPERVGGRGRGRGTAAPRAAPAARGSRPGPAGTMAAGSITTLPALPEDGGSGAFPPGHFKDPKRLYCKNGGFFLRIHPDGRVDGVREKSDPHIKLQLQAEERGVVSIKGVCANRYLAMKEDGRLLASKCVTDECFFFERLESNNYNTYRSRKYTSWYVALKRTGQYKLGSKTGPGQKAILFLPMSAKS
Streptavidin (Streptomyces avidinii), sequence (P22629 whole entry, looked up): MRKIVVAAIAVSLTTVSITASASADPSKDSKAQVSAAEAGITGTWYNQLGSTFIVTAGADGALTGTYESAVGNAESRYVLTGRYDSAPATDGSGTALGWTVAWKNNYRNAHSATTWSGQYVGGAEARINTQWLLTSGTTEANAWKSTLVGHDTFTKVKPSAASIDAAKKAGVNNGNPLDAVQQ
Torsin-1A (Homo sapiens), sequence (O14656 whole entry, looked up): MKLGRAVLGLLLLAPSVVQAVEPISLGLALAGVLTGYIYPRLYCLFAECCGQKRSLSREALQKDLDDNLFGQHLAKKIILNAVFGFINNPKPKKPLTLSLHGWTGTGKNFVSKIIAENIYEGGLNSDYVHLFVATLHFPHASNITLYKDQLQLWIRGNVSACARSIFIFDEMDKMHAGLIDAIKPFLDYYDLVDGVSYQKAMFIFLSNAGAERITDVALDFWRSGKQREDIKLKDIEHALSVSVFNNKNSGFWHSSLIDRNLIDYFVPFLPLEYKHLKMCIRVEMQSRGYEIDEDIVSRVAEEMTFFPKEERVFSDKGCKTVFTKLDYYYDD
Luciferin 4-monooxygenase (Photinus pyralis), sequence (P08659 whole entry, looked up): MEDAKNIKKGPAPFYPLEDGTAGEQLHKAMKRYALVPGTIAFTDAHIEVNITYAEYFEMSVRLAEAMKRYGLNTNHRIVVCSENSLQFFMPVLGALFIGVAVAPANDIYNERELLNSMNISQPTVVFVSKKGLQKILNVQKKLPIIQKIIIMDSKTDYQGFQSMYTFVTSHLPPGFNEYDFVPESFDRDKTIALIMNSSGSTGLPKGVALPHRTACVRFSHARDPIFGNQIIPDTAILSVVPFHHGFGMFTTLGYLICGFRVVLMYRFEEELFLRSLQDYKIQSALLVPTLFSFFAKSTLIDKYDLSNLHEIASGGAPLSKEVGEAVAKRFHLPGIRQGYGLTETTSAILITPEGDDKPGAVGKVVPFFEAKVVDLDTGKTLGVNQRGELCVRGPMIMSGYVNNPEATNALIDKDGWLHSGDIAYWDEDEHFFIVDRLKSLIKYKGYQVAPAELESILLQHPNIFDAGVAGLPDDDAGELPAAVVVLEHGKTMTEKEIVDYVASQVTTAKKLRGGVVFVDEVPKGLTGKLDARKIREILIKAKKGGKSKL
Follistatin (Homo sapiens), sequence (P19883 whole entry, looked up): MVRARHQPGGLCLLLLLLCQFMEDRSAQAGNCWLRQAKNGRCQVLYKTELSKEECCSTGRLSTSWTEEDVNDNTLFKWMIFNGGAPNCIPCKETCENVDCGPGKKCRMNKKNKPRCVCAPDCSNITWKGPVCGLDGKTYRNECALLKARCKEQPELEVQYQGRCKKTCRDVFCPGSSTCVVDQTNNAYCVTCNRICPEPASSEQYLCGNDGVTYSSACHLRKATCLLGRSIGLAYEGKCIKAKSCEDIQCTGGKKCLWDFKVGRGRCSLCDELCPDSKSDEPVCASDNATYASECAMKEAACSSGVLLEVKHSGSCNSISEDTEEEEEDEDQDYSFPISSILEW

SMILES	composite z-score [1]	composite z-score [2]	composite z-score [3]	composite z-score [4]	composite z-score [5]	composite z-score [6]	z-score [7]	composite z-score (Lefty1)	composite z-score [8]	z-score [9]	composite z-score [10]	z-score [11]	z-score [12]	z-score [13]	z-score [14]	composite z-score [15]	composite z-score [16]	composite z-score (Torsin-1A (Homo sapiens) [17])	composite z-score (Torsin-1A (Homo sapiens) [18])	composite z-score [19]
CCOc1ccc(N2C(=O)/C(=C/C=C/c3ccccc3OC)S(=O)(=O)C2c2cccc([N+](=O)[O-])c2)cc1 (stereo not given)	-0.359	0.339	0.0604	0.441	0.475	0.235	2.31	0.23	0.432	-0.889 (inactive)	-0.0676	-4.29 (inactive)	-1.57 (inactive)	0.0026 (inactive)	-1.2 (inactive)	0.27	-0.0596	1.94	0.184	0.37
O=C1C[C@@H](O)[C@@H](O)[C@@H]2[C@@H]3C(=O)N(c4ccc(F)cc4F)C(=O)[C@@H]3CC[C@@H]12	0.408	0.709	-0.246	-0.518	0.312	0.294	0.245	0.379	0.044	-0.9 (inactive)	-0.0711	0.988 (inactive)	-0.356 (inactive)	0.792 (inactive)	-0.0611 (inactive)	0.254	-0.0887	0.243	0.149	0.786
C=CCOC(=O)[C@H]1[C@@H]2C(=O)O[C@@H](c3ccccc3)[C@@H](c3ccccc3)N2[C@@H](c2ccc(OCCOC(=O)[C@H]3C[C@H]4C(=O)N[C@@H](Cc5ccccc5)C(=O)N4[C@H]3c3ccc(O)cc3)cc2)[C@]12C(=O)Nc1ccccc12	2.22	1.13	1.23	0.51	1.46	1.67	-1.58	1.46	0.654	-2.01 (inactive)	0.354	-0.155 (inactive)	-0.0202 (inactive)	0.285 (inactive)	-0.231 (inactive)	-0.261	-0.171	0.419	0.278	1.92
COCC(=C=CC[C@@H](O)c1ccccc1OCCO)CCO	0.0272	0.534	0.208	0.664	0.768	1.46	1.51	0.409	-0.0571	-2.02 (inactive)	0.0554	0.0309 (inactive)	-0.118 (inactive)	0.914 (inactive)	-0.732 (inactive)	-0.174	-0.0074	0.635	0.518	0.156
CCOC(=O)[C@H](CC(C)C)NC(=O)CCC1CC(OC(=O)NCc2cccc3ccccc23)CC2(CCCC(COC(=O)NCCN3CCOCC3)O2)O1 (stereo not given in full)	0.804	1.17	0.465	0.356	0.68	0.685	0.154	0.551	0.255	1.03 (inactive)	0.201	-0.293 (inactive)	-0.677 (inactive)	-0.164 (inactive)	1.14 (inactive)	0.308	-0.0494	0.0423	0.765	0.717
O[C@@H](Cc1ccccc1)[C@H]1C2C=CCCC(c3ccccc3)=C2CN1Cc1cccc(Cl)c1 (stereo not given in full)	0.607	1.14	-0.0839	0.43	0.995	0.251	2.09	0.625	0.875	-2.22 (inactive)	0.0825	-1.31 (inactive)	-0.577 (inactive)	2.58 (inactive)	1.44 (inactive)	0.26	0.0355	0.762	0.144	0.733
COC(=O)C1(C)C=C2C(=C(c3ccccc3)C(=O)C2C)CN1 (stereo not given)	1.57	0.0147	0.0183	0.494	-0.882	-0.253	-0.353	-1.5	0.264	1.89 (inactive)	0.0106	-0.266 (inactive)	-0.426 (inactive)	0.593 (inactive)	-0.0287 (inactive)	-0.153	0.12	-0.366	-0.367	-0.593
CC(CCN1CCc2nc(-c3ccccc3)c(-c3ccccc3)cc2C1)=NOC[C@@H](C)[C@H](OCc1ccccc1)C(C)C	1.45	-1.69	0.123	-0.242	-1.45	-1.14	0.436	-0.677	-0.469	-1.09 (inactive)	-0.492	0.232 (inactive)	-0.612 (inactive)	2.07 (inactive)	-0.17 (inactive)	-0.717	-0.261	-2.11	-1.21	-0.819
CCOC(=O)NN=C1C[C@@H](O)[C@@H](O)[C@@H]2[C@@H]3C(=O)N(C4CCCCC4)C(=O)[C@@H]3CC[C@H]12	0.0946	0.832	0.25	0.657	0.061	0.0615	-1.13	0.78	0.395	0.63 (inactive)	-0.064	-0.779 (inactive)	0.786 (inactive)	0.341 (inactive)	0.174 (inactive)	-0.0615	-0.111	0.218	0.568	0.369
CO[C@H]1O[C@H](CO)[C@@H](OC(=O)Nc2ccc3c(c2)OCO3)[C@H](OC(=O)Nc2ccccc2-c2ccccc2)[C@@H]1OC(=O)Nc1ccccc1-c1ccccc1	1.84	1.18	0.195	0.987	1.14	1.68	-0.604	0.186	1	-0.485 (inactive)	0.492	-3.03 (inactive)	-0.176 (inactive)	0.54 (inactive)	-0.528 (inactive)	1.08	0.124	0.957	1.17	0.672

From PubChem BioAssay
